# Hit rate of the full screen: of about 5,500 compounds, about 2,000 (36%) were called active. Another 18% or so got no clear call; they are omitted. The list shows a part of the results. Values without a mark were called inactive. Cut-off read from the data, not from the text of the source: active = normalized growth mostly below about 0.91 (no sharp cut-off); inconclusive = no clear call, values can overlap the other calls; inactive = mostly above about 0.92.
# Assay: chemical genetic growth profiling, strain panel (AID 1159580);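 note: tested at 20 µM; growth read once vehicle control cultures reached saturation at 30 °C; 1 = growth at the plate median or of vehicle wells; lower values mean less growth of the strain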
# Settings: growth OD
# [1] = S. cerevisiae deletion strains, locus YDL101C, strain DUN1, hits give low values
# [2] = S. cerevisiae deletion strains, locus YHR030C, strain SLT2, hits give low values
# [3] = S. cerevisiae deletion strains, locus YAL013W, strain DEP1, hits give low values
# [4] = S. cerevisiae deletion strains, locus YBR229C, strain ROT2, hits give low values
# [5] = S. cerevisiae deletion strains, locus YDR150W, strain NUM1, hits give low values
# [6] = S. cerevisiae deletion strains, locus YEL061C, strain CIN8, hits give low values
# [7] = S. cerevisiae deletion strains, locus YGR078C, strain PAC10, hits give low values
# [8] = S. cerevisiae deletion strains, locus YHR087W, strain rtc3, hits give low values
# [9] = S. cerevisiae deletion strains, locus YJL187C, strain SWE1, hits give low values
# [10] = S. cerevisiae deletion strains, locus YJR043C, strain POL32, hits give low values
# [11] = S. cerevisiae deletion strains, locus YJR075W, strain HOC1, hits give low values
# [12] = S. cerevisiae deletion strains, locus YLR039C, strain RIC1, hits give low values
# [13] = S. cerevisiae deletion strains, locus YLR058C, strain SHM2 (second series), hits give low values
# [14] = S. cerevisiae deletion strains, locus YLR085C, strain ARP6, hits give low values
# [15] = S. cerevisiae deletion strains, locus YLR262C, strain YPT6, hits give low values
# [16] = S. cerevisiae deletion strains, locus YML094W, strain GIM5, hits give low values
# [17] = S. cerevisiae deletion strains, locus YMR219W, strain ESC1, hits give low values
# [18] = S. cerevisiae deletion strains, locus YMR263W, strain SAP30, hits give low values
# [19] = S. cerevisiae deletion strains, locus YMR307W, strain GAS1, hits give low values
# [20] = S. cerevisiae deletion strains, locus YNL153C, strain GIM3, hits give low values
# [21] = S. cerevisiae deletion strains, locus YNL298W, strain CLA4 (second series), hits give low values
# [22] = S. cerevisiae deletion strains, locus YNL322C, strain KRE1, hits give low values
# [23] = S. cerevisiae deletion strains, locus YNR030W, strain Alg12, hits give low values
# [24] = S. cerevisiae deletion strains, locus YPL055C, strain LGE1, hits give low values
# [25] = S. cerevisiae deletion strains, locus YPL241C, strain CIN2, hits give low values
# [26] = S. cerevisiae deletion strains, locus YPR135W, strain CTF4, hits give low values
# [27] = S. cerevisiae strains, strain wild type, hits give low values
smiles,measurement,setting,value
Cc1cc(-c2onc(C)c2C(=O)Sc2ccccc2)no1,normalized growth,"S. cerevisiae deletion strains, locus YAR019C, strain CDC15, hits give low values",0.941
same,normalized growth,"S. cerevisiae deletion strains, locus YBL105C, strain PKC1, hits give low values",0.963
same,normalized growth,"S. cerevisiae deletion strains, locus YBR135W, strain CKS1, hits give low values",0.939
same,normalized growth,"S. cerevisiae deletion strains, locus YBR136W, strain MEC1, hits give low values",0.961
same,normalized growth,"S. cerevisiae deletion strains, locus YBR160W, strain CDC28, hits give low values",0.954
same,normalized growth,"S. cerevisiae deletion strains, locus YDL017W, strain CDC7, hits give low values",0.957
same,normalized growth,"S. cerevisiae deletion strains, locus YDL028C, strain MPS1, hits give low values",0.958
same,normalized growth,[1],0.959
same,normalized growth,"S. cerevisiae deletion strains, locus YDL108W, strain KIN28, hits give low values",0.962
same,normalized growth,"S. cerevisiae deletion strains, locus YDL132W, strain cdc53, hits give low values",0.926
same,normalized growth,"S. cerevisiae deletion strains, locus YDL214C, strain PRR2, hits give low values",0.826
same,normalized growth,"S. cerevisiae deletion strains, locus YDR052C, strain DBF4, hits give low values",0.971
same,normalized growth,"S. cerevisiae deletion strains, locus YDR054C, strain cdc34, hits give low values",0.918
same,normalized growth,"S. cerevisiae deletion strains, locus YDR226W, strain ADK1, hits give low values",0.954
same,normalized growth,"S. cerevisiae deletion strains, locus YDR477W, strain SNF1, hits give low values",0.811
same,normalized growth,"S. cerevisiae deletion strains, locus YER123W, strain YCK3, hits give low values",0.736
same,normalized growth,"S. cerevisiae deletion strains, locus YER133W, strain GLC7, hits give low values",0.823
same,normalized growth,"S. cerevisiae deletion strains, locus YFL009W, strain cdc4, hits give low values",0.921
same,normalized growth,"S. cerevisiae deletion strains, locus YFL029C, strain CAK1, hits give low values",0.921
same,normalized growth,"S. cerevisiae deletion strains, locus YFR003C, strain YPI1, hits give low values",0.958
same,normalized growth,"S. cerevisiae deletion strains, locus YFR019W, strain FAB1, hits give low values",0.909
same,normalized growth,"S. cerevisiae deletion strains, locus YFR028C, strain CDC14, hits give low values",0.96
same,normalized growth,"S. cerevisiae deletion strains, locus YGR040W, strain KSS1, hits give low values",0.852
same,normalized growth,"S. cerevisiae deletion strains, locus YGR052W, strain FMP48, hits give low values",0.81
same,normalized growth,"S. cerevisiae deletion strains, locus YGR092W, strain DBF2, hits give low values",0.705
same,normalized growth,[2],0.743 (active)
same,normalized growth,"S. cerevisiae deletion strains, locus YHR079C, strain IRE1, hits give low values",0.704
same,normalized growth,"S. cerevisiae deletion strains, locus YHR082C, strain KSP1, hits give low values",0.901
same,normalized growth,"S. cerevisiae deletion strains, locus YHR205W, strain SCH9, hits give low values",0.657
same,normalized growth,"S. cerevisiae deletion strains, locus YIL147C, strain SLN1, hits give low values",0.958
same,normalized growth,"S. cerevisiae deletion strains, locus YJL095W, strain BCK1, hits give low values",0.704
same,normalized growth,"S. cerevisiae deletion strains, locus YJL128C, strain PBS2, hits give low values",0.888
same,normalized growth,"S. cerevisiae deletion strains, locus YJL157C, strain FAR1, hits give low values",0.819
same,normalized growth,"S. cerevisiae deletion strains, locus YJR016C, strain ILV3, hits give low values",0.944
same,normalized growth,"S. cerevisiae deletion strains, locus YJR066W, strain TOR1 (second series), hits give low values",0.708
same,normalized growth,"S. cerevisiae deletion strains, locus YJR066W, strain TOR1, hits give low values",0.892
same,normalized growth,"S. cerevisiae deletion strains, locus YKL048C, strain ELM1, hits give low values",0.942
same,normalized growth,"S. cerevisiae deletion strains, locus YKL067W, strain YNK1, hits give low values",0.824
same,normalized growth,"S. cerevisiae deletion strains, locus YKL101W, strain HSL1, hits give low values",0.881
same,normalized growth,"S. cerevisiae deletion strains, locus YKL193C, strain SDS22, hits give low values",0.942
same,normalized growth,"S. cerevisiae deletion strains, locus YKL203C, strain TOR2, hits give low values",0.885
same,normalized growth,"S. cerevisiae deletion strains, locus YLR113W, strain HOG1, hits give low values",0.453 (active)
same,normalized growth,"S. cerevisiae deletion strains, locus YLR133W, strain CKI1, hits give low values",0.867
same,normalized growth,"S. cerevisiae deletion strains, locus YLR403W, strain SFP1, hits give low values",0.794
same,normalized growth,"S. cerevisiae deletion strains, locus YML070W, strain DAK1, hits give low values",0.829
same,normalized growth,"S. cerevisiae deletion strains, locus YMR001C, strain CDC5, hits give low values",0.935
same,normalized growth,"S. cerevisiae deletion strains, locus YMR205C, strain PFK2 (second series), hits give low values",0.87
same,normalized growth,"S. cerevisiae deletion strains, locus YMR277W, strain FCP1, hits give low values",0.925
same,normalized growth,"S. cerevisiae deletion strains, locus YNL006W, strain LST8, hits give low values",0.962
same,normalized growth,"S. cerevisiae deletion strains, locus YNL020C, strain ARK1, hits give low values",0.846
same,normalized growth,"S. cerevisiae deletion strains, locus YNL161W, strain CBK1, hits give low values",0.947
same,normalized growth,"S. cerevisiae deletion strains, locus YNL183C, strain NPR1, hits give low values",0.68
same,normalized growth,"S. cerevisiae deletion strains, locus YNL207W, strain RIO2, hits give low values",0.947
same,normalized growth,"S. cerevisiae deletion strains, locus YNL222W, strain SSU72, hits give low values",0.943
same,normalized growth,"S. cerevisiae deletion strains, locus YNL307C, strain MCK1 (second series), hits give low values",0.802
same,normalized growth,"S. cerevisiae deletion strains, locus YOL078W, strain AVO1, hits give low values",0.918
same,normalized growth,"S. cerevisiae deletion strains, locus YOL136C, strain PFK27, hits give low values",0.843
same,normalized growth,"S. cerevisiae deletion strains, locus YOR061W, strain CKA2, hits give low values",0.859
same,normalized growth,"S. cerevisiae deletion strains, locus YOR119C, strain RIO1, hits give low values",0.836
same,normalized growth,"S. cerevisiae deletion strains, locus YOR231W, strain MKK1, hits give low values",0.75
same,normalized growth,"S. cerevisiae deletion strains, locus YOR329C, strain SCD5, hits give low values",0.95
same,normalized growth,"S. cerevisiae deletion strains, locus YPL031C, strain PHO85, hits give low values",0.783
same,normalized growth,"S. cerevisiae deletion strains, locus YPL153C, strain RAD53, hits give low values",0.756
same,normalized growth,"S. cerevisiae deletion strains, locus YPL204W, strain HRR25, hits give low values",0.805
same,normalized growth,"S. cerevisiae deletion strains, locus YPL209C, strain IPL1, hits give low values",0.944
same,normalized growth,"S. cerevisiae deletion strains, locus YPL256C, strain CLN2, hits give low values",0.695 (active)
same,normalized growth,"S. cerevisiae deletion strains, locus YPR025C, strain CCL1, hits give low values",0.956
same,normalized growth,"S. cerevisiae deletion strains, locus YPR106W, strain ISR1, hits give low values",0.973
same,normalized growth,"S. cerevisiae deletion strains, locus YPR111W, strain DBF20, hits give low values",0.97
same,normalized growth,"S. cerevisiae deletion strains, strain NNK1, hits give low values",0.953
same,normalized growth,"S. cerevisiae deletion strains, strain TSCII, hits give low values",0.93
CSc1cc(C(F)(F)F)cc(SC)c1SC,normalized growth,[3],0.993
same,normalized growth,[4],0.975
same,normalized growth,[1],0.992
same,normalized growth,"S. cerevisiae deletion strains, locus YDL134C, strain PPH21, hits give low values",0.909 (active)
same,normalized growth,[5],1.01
same,normalized growth,[6],0.987
same,normalized growth,[7],0.981
same,normalized growth,[2],0.678 (active)
same,normalized growth,[8],0.953
same,normalized growth,[9],0.986
same,normalized growth,[10],0.988
same,normalized growth,[11],0.945
same,normalized growth,"S. cerevisiae deletion strains, locus YKL190W, strain CNB1, hits give low values",0.967
same,normalized growth,[12],0.785 (active)
same,normalized growth,[13],0.974
same,normalized growth,[14],0.958
same,normalized growth,[15],0.809 (active)
same,normalized growth,[16],1.01
same,normalized growth,[17],0.978
same,normalized growth,[18],0.997
same,normalized growth,[19],0.373 (active)
same,normalized growth,[20],1
same,normalized growth,[21],0.975
same,normalized growth,[22],0.969
same,normalized growth,[23],0.974
same,normalized growth,[24],0.866
same,normalized growth,[25],0.986
same,normalized growth,[26],0.909
same,normalized growth,[27],0.925
COc1ccccc1N1CCN(C(=O)Nc2cc(Cl)cc(Cl)c2)CC1,normalized growth,[3],0.934
same,normalized growth,[4],0.988
same,normalized growth,"S. cerevisiae deletion strains, locus YCL061C, strain MRC1, hits give low values",0.927
same,normalized growth,[1],0.967
same,normalized growth,[5],0.854
same,normalized growth,[6],0.914
same,normalized growth,[7],0.965
same,normalized growth,[2],0.434 (active)
same,normalized growth,[8],0.97
same,normalized growth,[10],0.971
same,normalized growth,[11],0.986
same,normalized growth,[12],1.09
same,normalized growth,[13],1
same,normalized growth,[14],0.511 (active)
same,normalized growth,[15],1.05
same,normalized growth,[16],0.823 (active)
same,normalized growth,[17],1
same,normalized growth,[18],0.937
same,normalized growth,[20],0.975
same,normalized growth,[21],0.715 (active)
same,normalized growth,[22],0.984
same,normalized growth,[23],0.877 (active)
same,normalized growth,"S. cerevisiae deletion strains, locus YOL006C, strain TOP1, hits give low values",0.857
same,normalized growth,[24],0.761 (active)
same,normalized growth,[25],0.716 (active)
same,normalized growth,[26],0.667
same,normalized growth,[27],0.922
COc1ccccc1N1CCN(C(=O)C(C)Nc2ccccn2)CC1 (stereo not drawn),normalized growth,[3],0.994
same,normalized growth,[4],1
same,normalized growth,[1],0.985
same,normalized growth,[5],0.986
same,normalized growth,[6],1.01
same,normalized growth,[7],0.986
same,normalized growth,[2],0.952
same,normalized growth,[8],1.01
same,normalized growth,[9],0.994
same,normalized growth,[10],1
same,normalized growth,[11],1.02
same,normalized growth,[12],0.997
same,normalized growth,[13],0.996
same,normalized growth,[14],1.04
same,normalized growth,[15],0.996
same,normalized growth,[16],0.984
same,normalized growth,[17],0.999
same,normalized growth,[18],1.04
same,normalized growth,[19],1.09
same,normalized growth,[20],1.02
same,normalized growth,[21],0.997
same,normalized growth,[22],0.999
same,normalized growth,[23],1
same,normalized growth,[24],1.01
same,normalized growth,[25],1.24 [resistant] (active)
same,normalized growth,[26],1
